Assay results from the supplement of paper PMC6897291.

Tested on: RIVA
Assay: growth inhibition by drug plus 177Lu-lilotomab satetraxetan (1 - RLU/untreated control) (fraction); higher = stronger inhibition
Settings: 177Lu-lilotomab satetraxetan 0.5 ug/ml
Method: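 RIVA (RI-1) ABC-DLBCL cells were pretreated or not for 18 h with 0.5 ug/ml 177Lu-lilotomab satetraxetan (600 MBq/mg), washed and seeded (3000 cells/well) on 384-well plates pre-printed with the Selleck Cambridge Cancer Compound library. Viability was read by RealTime-Glo luminescence on days 3-6 after seeding. Effect = 1 - RLU/mean RLU of the 48 untreated no-drug control wells per plate; Bliss score = (M-E)/(1-Fa).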

Structure (SMILES)	growth inhibition by drug plus 177Lu-lilotomab satetraxetan (10 nM, time (day): 3)	growth inhibition by drug plus 177Lu-lilotomab satetraxetan (10 nM, time (day): 4)	growth inhibition by drug plus 177Lu-lilotomab satetraxetan (10 nM, time (day): 5)	growth inhibition by drug plus 177Lu-lilotomab satetraxetan (10 nM, time (day): 6)	growth inhibition by drug plus 177Lu-lilotomab satetraxetan (100 nM, time (day): 3)	growth inhibition by drug plus 177Lu-lilotomab satetraxetan (100 nM, time (day): 4)	growth inhibition by drug plus 177Lu-lilotomab satetraxetan (100 nM, time (day): 5)	growth inhibition by drug plus 177Lu-lilotomab satetraxetan (100 nM, time (day): 6)
Cn1cc(C2=C(c3cn(C4CCN(Cc5ccccn5)CC4)c4ccccc34)C(=O)NC2=O)c2ccccc21	0.515	0.546	0.557	0.564	0.356	0.435	0.443	0.436
CCC1(c2ccc(N)cc2)CCC(=O)NC1=O (stereo not given) [Aminoglutethimide (Cytadren)]	0.446	0.523	0.538	0.547	0.226	0.376	0.379	0.408
CC[C@@H](C(=O)[C@@H](C)[C@@H](O)[C@H](C)[C@@H]1O[C@@H]([C@@H](CC)C(=O)O)CC[C@@H]1C)[C@H]1O[C@]2(C=C[C@@H](O)[C@]3(CC[C@@](C)([C@H]4CC[C@](O)(CC)[C@H](C)O4)O3)O2)[C@H](C)C[C@@H]1C [Salinomycin (Procoxacin)]	0.491	0.572	0.591	0.6	0.481	0.518	0.517	0.502
N[C@@H](Cc1ccc(N(CCCl)CCCl)cc1)C(=O)O [Melphalan]	0.357	0.502	0.516	0.527	0.365	0.48	0.492	0.494
Cc1cc2c(C(C)C)c(O)c(O)c(C=O)c2c(O)c1-c1c(C)cc2c(C(C)C)c(O)c(O)c(C=O)c2c1O [Gossypol]	0.354	0.475	0.501	0.51	0.233	0.353	0.38	0.364
